We go through 19 molecules from PubChem BioAssay.

Values without a mark were called inactive. For some assays here: Measured potencies and affinities stand elsewhere. Active and inactive are the calls of the source. Unless noted, the rule behind the calls is not given here.

Assay [1] can be described thus: antimalarial activity against Dd2 strain (AID 2302;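 active = growth inhibition above 50% at the single 2 µM test dose, taken to imply half-maximal potency below 2 µM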;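 note: 0% = DMSO untreated growth and 100% = chloroquine plus artemisinin killed control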). To be noted: P. falciparum Dd2 in RBCs, LDH growth readout, 72 h; at 2 µM; stronger effect = higher value.
The nature of assay [2]: HepG2 cytotoxicity, primary screen, cytotoxicity control for P. falciparum antimalarial project, cell-based, ATP luminescence (AID 2303;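 active = inhibition above 50%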;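 note: 0% = DMSO wells and 100% = digitonin-killed cells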). The note with it: HepG2 viability, 24-48 h, at 10 µM, stronger effect = higher value.
The target of assay [3] is L-lactate dehydrogenase (Plasmodium falciparum (isolate CDC / Honduras)) (UniProt Q27743). Briefly: PfLDH activity inhibition – cell lysate, 3D7 strain, counter-screen for P. falciparum growth inhibition project (AID 2304).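 Note: 0% = vehicle and 100% = reference inhibitor.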 The note with it: P. falciparum 3D7 crude extract, LDH APAD/NBT absorbance; at 2 µM; stronger effect = higher value. Background: A counterscreen serves to expose hits that act by an unwanted route or on another target.

Assay [4] in a line: inhibition of 3D7 malaria parasite growth – strain 3D7 (AID 2306).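 Note: 0% = DMSO wells and 100% = chloroquine plus artemisinin control wells.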 To be noted: P. falciparum 3D7 erythrocytic growth, LDH absorbance, 72 h; at 2 µM; stronger effect = higher value.
Assay [5] deals with Calcium-dependent protein kinase 1 (Plasmodium falciparum (isolate 3D7)) (UniProt P62344). Kind of assay: PfCDPK1 kinase inhibitors, biochemical, TCAMS library (AID 1159585; cut-off not given, nearly all actives have IC50 up to about 0.98 µM;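 note: inhibitors leave more ATP so luminescence rises with inhibition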). To be noted: recombinant PfCDPK1, Kinase-Glo ATP depletion luminescence. On the technique in general: Kinase-Glo reads ATP consumption through a luciferase reaction.
For assay [6], the target named is Plasmodium falciparum protein kinase 6 (PK6, PF3D7_1337100) (UniProt Q8IDW1). Kind of assay: PfPK6 kinase inhibitors, biochemical, TCAMS library (AID 1159586). The note with it: recombinant PfPK6, Kinase-Glo ATP depletion luminescence.
The target in assay [7] is Protein kinase 7 (PK7), Plasmodium falciparum 3D7 (PF3D7_0213400) (UniProt Q7YTF7). Kind of assay: inhibition of Plasmodium PK7 catalytic activity – biochemical, TCAMS antimalarial set, Kinase-Glo luminescence (AID 1159587). To be noted: recombinant PfPK7, Kinase-Glo ATP depletion luminescence.
For assay [8], the target named is Calcium-dependent protein kinase 4 (Plasmodium falciparum (isolate 3D7)) (UniProt Q8IBS5). Kind of assay: PfCDPK4 kinase inhibitors, biochemical, TCAMS library (AID 1159588; cut-off not given, nearly all actives have IC50 up to about 0.91 µM). The note with it: recombinant PfCDPK4, Kinase-Glo ATP depletion luminescence.

For orientation: inhibition means the relative decrease from the control value, in per cent.

Plasmodium falciparum protein kinase 6 (PK6, PF3D7_1337100), sequence (Q8IDW1 1-305): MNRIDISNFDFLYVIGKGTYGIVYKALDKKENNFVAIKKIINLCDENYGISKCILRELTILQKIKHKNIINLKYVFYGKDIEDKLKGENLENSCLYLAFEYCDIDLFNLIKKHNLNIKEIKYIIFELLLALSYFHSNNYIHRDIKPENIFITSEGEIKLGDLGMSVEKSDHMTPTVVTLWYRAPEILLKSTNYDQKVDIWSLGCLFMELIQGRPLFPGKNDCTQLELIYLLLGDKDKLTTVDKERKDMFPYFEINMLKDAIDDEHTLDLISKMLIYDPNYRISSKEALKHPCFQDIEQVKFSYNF
L-lactate dehydrogenase (Plasmodium falciparum (isolate CDC / Honduras)), sequence (Q27743 whole entry, looked up): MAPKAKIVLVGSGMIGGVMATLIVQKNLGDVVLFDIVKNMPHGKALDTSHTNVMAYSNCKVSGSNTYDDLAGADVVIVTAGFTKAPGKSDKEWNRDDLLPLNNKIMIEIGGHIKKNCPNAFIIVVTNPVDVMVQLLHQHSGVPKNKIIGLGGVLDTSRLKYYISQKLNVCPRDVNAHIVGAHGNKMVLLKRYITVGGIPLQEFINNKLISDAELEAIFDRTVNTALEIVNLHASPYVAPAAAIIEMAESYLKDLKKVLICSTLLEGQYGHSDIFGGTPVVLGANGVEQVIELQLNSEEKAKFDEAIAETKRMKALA
Calcium-dependent protein kinase 1 (Plasmodium falciparum (isolate 3D7)), sequence (P62344 whole entry, looked up): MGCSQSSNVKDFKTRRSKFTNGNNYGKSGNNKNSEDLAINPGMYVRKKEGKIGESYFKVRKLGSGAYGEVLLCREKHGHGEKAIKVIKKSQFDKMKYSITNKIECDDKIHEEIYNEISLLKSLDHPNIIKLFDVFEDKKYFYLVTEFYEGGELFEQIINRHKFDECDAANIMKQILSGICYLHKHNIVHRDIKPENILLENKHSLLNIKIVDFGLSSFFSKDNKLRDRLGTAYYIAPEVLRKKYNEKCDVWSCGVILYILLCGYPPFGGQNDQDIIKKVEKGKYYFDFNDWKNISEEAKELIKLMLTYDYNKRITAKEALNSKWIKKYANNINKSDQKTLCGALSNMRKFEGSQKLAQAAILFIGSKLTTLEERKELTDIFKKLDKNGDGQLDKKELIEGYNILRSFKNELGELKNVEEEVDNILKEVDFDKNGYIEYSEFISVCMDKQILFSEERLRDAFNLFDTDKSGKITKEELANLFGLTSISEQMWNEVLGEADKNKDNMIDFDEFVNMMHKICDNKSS
Protein kinase 7 (PK7), Plasmodium falciparum 3D7 (PF3D7_0213400), sequence (Q7YTF7 1-343): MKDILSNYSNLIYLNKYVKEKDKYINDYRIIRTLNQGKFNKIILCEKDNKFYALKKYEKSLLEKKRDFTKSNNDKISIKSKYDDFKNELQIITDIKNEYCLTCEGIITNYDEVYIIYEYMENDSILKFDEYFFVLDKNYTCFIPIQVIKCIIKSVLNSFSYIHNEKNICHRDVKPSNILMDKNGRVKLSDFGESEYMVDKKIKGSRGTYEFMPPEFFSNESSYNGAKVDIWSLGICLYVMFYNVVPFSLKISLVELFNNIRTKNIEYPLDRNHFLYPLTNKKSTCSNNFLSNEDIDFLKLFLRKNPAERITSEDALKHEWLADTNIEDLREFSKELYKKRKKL
Calcium-dependent protein kinase 4 (Plasmodium falciparum (isolate 3D7)), sequence (Q8IBS5 whole entry, looked up): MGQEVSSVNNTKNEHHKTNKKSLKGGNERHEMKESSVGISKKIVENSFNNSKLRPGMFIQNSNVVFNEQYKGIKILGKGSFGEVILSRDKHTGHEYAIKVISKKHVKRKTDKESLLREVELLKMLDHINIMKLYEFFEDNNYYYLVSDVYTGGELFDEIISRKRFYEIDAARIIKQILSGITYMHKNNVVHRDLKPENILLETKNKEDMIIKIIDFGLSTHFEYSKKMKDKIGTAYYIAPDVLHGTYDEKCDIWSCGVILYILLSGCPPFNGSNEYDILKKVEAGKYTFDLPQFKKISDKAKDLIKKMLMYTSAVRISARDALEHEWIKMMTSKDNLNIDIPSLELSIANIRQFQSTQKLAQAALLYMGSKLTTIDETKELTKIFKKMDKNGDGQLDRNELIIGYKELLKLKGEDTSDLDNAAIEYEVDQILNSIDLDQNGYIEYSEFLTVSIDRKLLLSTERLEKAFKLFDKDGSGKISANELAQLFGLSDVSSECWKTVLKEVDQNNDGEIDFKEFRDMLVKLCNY

Regarding `Cc1cc(NN=Cc2ccccc2F)c2cccc(C)c2n1`, the growth inhibition in assay [1] was 14%; in assay [4] it was 102% (active). Besides, the inhibition in assay [2] is 7%; in assay [3], -2%. In addition, the result in assay [5], in assay [6], in assay [7] and in assay [8] was inactive.
With `O=C(/C=C/c1ccccc1Cl)Nc1ccc(Br)c(OCCN2CCC(O)(c3ccccc3)CC2)c1`, the growth inhibition in assay [1] is 85% (active); in assay [4], 101% (active). The inhibition in assay [2] was 39%; in assay [3], 0%. Further, the outcome in assay [5], in assay [6], in assay [7] and in assay [8] was inactive.
In the case of `Cc1cc(N[C@@H](CC(C)C)C(=O)NCc2cccs2)nc(Nc2ccccc2)n1`, the growth inhibition was 57% (active) in assay [1] and 100% (active) in assay [4]. The results for the inhibition in assay [2] and in assay [3] were 18% and 1%, respectively. The outcome in assay [5], in assay [6], in assay [7] and in assay [8] was inactive.
As to `CC(C)COc1ccc(Cl)cc1Cc1nc(-c2nc3nc(N4CCN(C)CC4)ccc3[nH]2)cs1`, the growth inhibition was 27% in assay [1] and 99% (active) in assay [4]. Besides, the values for the inhibition in assay [2] and in assay [3] were 29% and -6%, respectively. Also, the outcome in assay [5], in assay [6], in assay [7] and in assay [8] was inactive.
With `O=C(NCCNc1ccnc(Nc2ccc(F)cc2)n1)c1cc2ccccc2s1`, the results for the growth inhibition in assay [1] and in assay [4] were 34% and 99% (active), respectively. Moreover, the inhibition in assay [2] is -1%; in assay [3], -11%. The outcome in assay [5], in assay [6], in assay [7] and in assay [8] was inactive.
Take `Cc1cccc2[nH]c(-c3ccc(-c4ccc(CN5CCN(CCO)CC5)cc4)cc3)nc12`: the growth inhibition in assay [1] was 97% (active); in assay [4] it was 100% (active). For the same molecule, the inhibition in assay [2] was 20%; in assay [3] it was -4%. In addition, the result in assay [5], in assay [6], in assay [7] and in assay [8] was inactive.
As to `CC(C)Oc1cc2c(cc1NS(=O)(=O)c1ccc(-c3ccc(Cl)s3)cc1F)CCN(C)CC2`, the growth inhibition in assay [1] was 1%; in assay [4], 99% (active). Moreover, the inhibition in assay [2] is 23%; in assay [3] it was -5%. The outcome in assay [5], in assay [6], in assay [7] and in assay [8] was inactive.
In the case of `CCC1CN(S(=O)(=O)c2ccc3c(c2)NC(=O)CC(=O)N3)c2cc(Cl)ccc2O1` (configuration not stated), the results for the growth inhibition in assay [1] and in assay [4] were 65% (active) and 99% (active), respectively. Besides, the figures for the inhibition in assay [2] and in assay [3] were -9% and -5%, respectively. The outcome in assay [5], in assay [6], in assay [7] and in assay [8] was inactive.
Turning to `Cc1cc(NCCC(=O)NCCOc2ccccc2)nc(NCCc2ccccc2)n1`, the growth inhibition in assay [1] was 9%; in assay [4], 99% (active). Also, the inhibition is -6% in assay [2] and -1% in assay [3]. Moreover, the outcome in assay [5], in assay [6], in assay [7] and in assay [8] was inactive.
In the case of `CCN(CC)CCN(Cc1ccc(-c2ccc(C(F)(F)F)cc2)cc1)C(=O)Cn1c(CCc2cccc(F)c2F)nc(=O)c2sccc21`, the values for the growth inhibition in assay [1] and in assay [4] were 70% (active) and 96% (active), respectively. The results for the inhibition in assay [2] and in assay [3] were 70% (active) and 6%, respectively. The result in assay [5], in assay [6], in assay [7] and in assay [8] was inactive.
For the molecule `O=C(NCCc1ccccc1)N(Cc1ccccc1-c1cccc(CNCCc2ccccc2)c1)C1CCN(Cc2ccccc2)CC1`, the growth inhibition was 88% (active) in assay [1] and 100% (active) in assay [4]. In addition, the inhibition was 100% (active) in assay [2] and 4% in assay [3]. Besides, the result in assay [5], in assay [6], in assay [7] and in assay [8] was inactive.
Consider `CC(C)(C)c1ccc(OCCCON2C(N)=NC(N)=NC2(C)C)c(C(C)(C)C)c1`, for which the growth inhibition is 97% (active) in assay [1] and 93% (active) in assay [4]. Further, the inhibition in assay [2] was 64% (active); in assay [3], 2%. In addition, the result in assay [5], in assay [6], in assay [7] and in assay [8] was inactive.
As for `COc1cc(F)c2ncc(Cl)c(CCN3CCC(NCc4ccc5c(c4)NC(=O)CO5)CC3)c2c1`, the growth inhibition was 79% (active) in assay [1] and 95% (active) in assay [4]. Also, the inhibition in assay [2] is 32%; in assay [3], -2%. The outcome in assay [5], in assay [6], in assay [7] and in assay [8] was inactive.
For the molecule `COc1ccc2c(NN=CC=Cc3ccccc3)cc(C)nc2c1`, the growth inhibition in assay [1] was 56% (active); in assay [4], 99% (active). Moreover, the inhibition in assay [2] is 18%; in assay [3] it was 2%. In addition, the outcome in assay [5], in assay [6], in assay [7] and in assay [8] was inactive.
Consider `COc1cccc(CN(C(=O)Nc2ccccc2F)[C@H]2C[C@H]3C(=O)Nc4cc(F)ccc4C(=O)N3C2)c1`, for which the growth inhibition in assay [1] was 75% (active); in assay [4], 93% (active). Also, the inhibition in assay [2] is -7%; in assay [3], 3%. The outcome in assay [5], in assay [6], in assay [7] and in assay [8] was inactive.
`CN(C)CC(=O)Nc1cccc(Nc2nccc(NCC(O)c3ccccc3)n2)c1` (configuration not stated): the growth inhibition in assay [1] was 3%; in assay [4], 102% (active). Besides, the results for the inhibition in assay [2] and in assay [3] were 30% and -5%, respectively. Moreover, the result in assay [5], in assay [6], in assay [7] and in assay [8] was inactive.
Consider `CCOc1ccc2c(NN=Cc3cccc([N+](=O)[O-])c3)cc(C)nc2c1`, for which the growth inhibition in assay [1] is 97% (active); in assay [4], 100% (active). Besides, the inhibition in assay [2] was 4%; in assay [3], 3%. Also, the result in assay [5], in assay [6], in assay [7] and in assay [8] was inactive.
Regarding `CSc1cccc(NC(=O)c2cc3ccccc3oc2=O)c1`, the growth inhibition was 75% (active) in assay [1] and 92% (active) in assay [4]. In addition, the inhibition in assay [2] is -4%; in assay [3], 4%. Also, the result in assay [5], in assay [6], in assay [7] and in assay [8] was inactive.
With `Cc1cccc2[nH]c(-c3ccc(-c4cccc(CNC5CCN(C)CC5)c4)s3)nc12`, the growth inhibition in assay [1] is 73% (active); in assay [4] it was 98% (active). In addition, the inhibition in assay [2] is 21%; in assay [3] it was 2%. Besides, the outcome in assay [5], in assay [6], in assay [7] and in assay [8] was inactive.
